From PubChem BioAssay
RGS4-Gao reg: human RGS4-Galphao interaction regulation. Multiplexed bead flow cytometry, RGS4-Galphao binding; actives lie on both sides. binding response (% of control), % at 10 µM. actives 0.33% (n = 220,000). AID 1415; in the data active = binding response below about 49% or above about 150%; inactive = in between;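 also: fluorescent Galphao activated with aluminum fluoride binding bead-coupled RGS4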
Target sequence (P09471 whole entry, looked up): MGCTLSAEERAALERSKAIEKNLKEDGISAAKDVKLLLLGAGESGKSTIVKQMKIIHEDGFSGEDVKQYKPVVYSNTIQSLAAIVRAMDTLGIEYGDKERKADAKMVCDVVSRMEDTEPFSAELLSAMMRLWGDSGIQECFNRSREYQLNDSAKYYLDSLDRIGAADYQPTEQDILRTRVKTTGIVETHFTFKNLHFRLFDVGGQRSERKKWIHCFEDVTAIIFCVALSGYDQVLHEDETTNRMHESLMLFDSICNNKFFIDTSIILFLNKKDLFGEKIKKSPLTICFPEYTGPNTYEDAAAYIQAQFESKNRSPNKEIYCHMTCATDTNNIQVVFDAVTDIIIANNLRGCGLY
RGS7-Gao reg: regulators of human RGS7-Galphao interaction; binding response (% of control), % at 10 µM; Multiplexed bead flow cytometry, RGS7-Galphao binding; actives lie on both sides; actives 0.35% (n = 220,000); P09471; in the data active = binding response below about 49% or above about 150%; inconclusive = no clear call, values can overlap the other calls; inactive = in between;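 also: fluorescent Galphao held in activated GDP-AlF4 state binding bead-coupled RGS7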
RGS8-Gao reg: regulators of human RGS8-Galphao interaction; P09471; multiplexed bead flow cytometry, RGS8-Galphao binding; actives lie on both sides; response (percent of control binding), % at 10 µM; actives 0.34% (n = 220,000); in the data active = response below about 60% or above about 140%; inactive = in between;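 also: Galphao activated as the GDP aluminium fluoride complex binding bead-coupled RGS8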
RGS16-Gao HTS: RGS16-Galphao interaction regulator (human); O15492+P09471; bead-based flow cytometry RGS16-Galphao binding, fluorescence; actives lie on both sides; binding response (% of control), % at 10 µM; actives 0.38% (n = 220,000); AID 1441;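 also: Galphao activated by GDP with aluminum fluoride before binding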
GSH fluor: GSH bead compound fluorescence profile | fluorescence (KMESF) at 10 µM | GSH beads flow cytometry, compound fluorescence 488/530 nm; active compounds read high | AID 1776 | actives 0.25% (n = 190,000); in the data active = fluorescence above about 89;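 also: glutathione beads carrying GST-tagged Bcl family fusion proteins plus one bare bead set; values are compound well signal with DMSO vehicle wells as background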
Avidin bead fluor: compound fluoresces at 488/530 nm on avidin beads; AID 1775; compound fluorescence 488/530 nm, flow cytometry; active compounds read high; actives 0.38% (n = 220,000); fluorescence (KMESF) at 10 µM; in the data active = fluorescence above about 47
RGS-Gao: regulators of human RGS4-Galphao interaction; shares compounds with RGS16-Gao HTS; multiplexed bead flow cytometry, RGS–Galpha-o binding; RGS4–Galpha-o binding response, % at 10 µM; actives 99% (n = 1,600);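 also: fluorescently labeled Galpha-o bound to GDP with aluminium fluoride binding biotinylated RGS beads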
Target sequence (P09471 whole entry, looked up): as above
Target sequence (P49798 whole entry, looked up): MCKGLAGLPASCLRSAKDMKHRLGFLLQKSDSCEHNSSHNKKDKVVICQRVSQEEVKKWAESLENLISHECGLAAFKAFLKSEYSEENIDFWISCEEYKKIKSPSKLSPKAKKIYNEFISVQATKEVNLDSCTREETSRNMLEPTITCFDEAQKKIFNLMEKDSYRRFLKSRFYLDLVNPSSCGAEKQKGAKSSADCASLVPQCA
Avidin counter: counter-screen: compounds disrupting biotin binding to avidin beads. shares compounds with RGS16-Gao HTS. streptavidin beads, fluorescein-biotin binding, flow cytometry. inhibition, % at 10 µM. 1,700 tested, under 10 active;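 active = inhibition above 50%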;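 also: median green fluorescence of gated singlet beads compared with DMSO control wells; 0% = DMSO wells and 100% = complete loss of bead fluorescence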
RGS8-Gao confirm: confirmation of regulators of human RGS8-Galphao interaction; actives 3% (n = 1,700); shares compounds with RGS16-Gao HTS; bead-based flow cytometry RGS8-Galphao binding, fluorescence; actives lie on both sides; binding response (% of control), % at 10 µM; in the data active = binding response below about 72% or above about 130%; inactive = in between;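 also: Galphao activated as GDP AlF4 complex before binding bead RGS8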
RGS7-Gao single: RGS7-Galphao interaction regulation, single point confirmation | shares compounds with RGS16-Gao HTS | bead-based flow cytometry RGS7-Galphao binding; actives lie on both sides | response (percent of control binding), % at 10 µM | actives 7.8% (n = 1,700); in the data active = response below about 75% or above about 130%; inactive = in between;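 also: fluorescent Galphao activated with GDP and aluminum fluoride binding bead-coupled RGS7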
RGS16-Gao conf: confirmation of regulators of human RGS16-Galphao interaction. shares compounds with RGS16-Gao HTS. bead-based flow cytometry, RGS16-Galphao binding; actives lie on both sides. response (% of control binding), % at 10 µM. actives 4% (n = 1,700); in the data active = response below about 74% or above about 130%; inactive = in between;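 also: Galphao activated as the GDP aluminium fluoride complex binding bead-coupled RGS16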
RGS4-Gao confirm: RGS4-Galphao interaction regulation, single point confirmation; actives 4% (n = 1,700); RGS4-Galphao binding, multiplexed bead flow cytometry; actives lie on both sides; AID 1840; shares compounds with RGS16-Gao HTS; binding response (% of control), % at 10 µM; in the data active = binding response below about 74% or above about 130%; inactive = in between
RGS19-Gao conf: confirmation of regulators of human RGS19-Galphao interaction | shares compounds with RGS16-Gao HTS | bead-based flow cytometry RGS19-Galphao binding; actives lie on both sides | response (percent of control binding), % at 10 µM | actives 5% (n = 1,700) | AID 1841; in the data active = response below about 50% or above about 160%; inactive = in between;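 also: 100% = no compound control and 0% = blank background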
The depositor's hits bear a star; [ ] = dose if it differs, or a comment. Rows were chosen to be rich in hits. Some 1.2% of all compounds tested hit in one or more screens of this group. Unless noted, no rule for the calls is given here.

Screening O=C(COC(=O)CCNS(=O)(=O)c1cccc(C(F)(F)F)c1)NC(=O)NC1CCCCC1 returned RGS4-Gao reg 100, RGS7-Gao reg 100, RGS8-Gao reg 96, RGS16-Gao HTS 89, GSH fluor 12 and Avidin bead fluor 11.
Screening Cc1cc(/C=N/Nc2nc(N3CCOCC3)nc(N3CCOCC3)n2)c(C)n1-c1ccccc1 returned RGS4-Gao reg 27*, RGS7-Gao reg 51, RGS8-Gao reg 7.9*, RGS16-Gao HTS 28, GSH fluor 21, Avidin bead fluor 58*, Avidin counter 0, RGS8-Gao confirm 100, RGS7-Gao single 101, RGS16-Gao conf 101, RGS4-Gao confirm 101 and RGS19-Gao conf 113.
Screening COC(OC)c1ccnc(-c2ccc(OC(=O)c3ccccc3)cc2)n1 returned RGS4-Gao reg 88, RGS7-Gao reg inconclusive, RGS8-Gao reg 90, RGS16-Gao HTS 89, GSH fluor 10 and Avidin bead fluor 10.
Screening COCC(=O)N(Cc1cc2ccc(C)cc2[nH]c1=O)c1ccc(OC)cc1 returned RGS4-Gao reg 86, RGS7-Gao reg 87, RGS8-Gao reg 78, RGS16-Gao HTS -28*, GSH fluor 7, Avidin bead fluor 8, RGS-Gao 86*, Avidin counter 0, RGS8-Gao confirm 104, RGS7-Gao single 100, RGS16-Gao conf 102, RGS4-Gao confirm 99 and RGS19-Gao conf 103.
Cc1noc(C)c1CSc1ncnc2sc3c(c12)CCCCC3 was read as RGS4-Gao reg 96, RGS7-Gao reg 96, RGS8-Gao reg 97, RGS16-Gao HTS 96, GSH fluor 21 and Avidin bead fluor 6.
For COc1ccc(C(=O)Nc2ccccc2C(=O)N(Cc2ccco2)C(C(N)=O)C(C)C)cc1 (stereo not given) the results were RGS4-Gao reg 225*[activator], RGS7-Gao reg 140, RGS8-Gao reg 144*[activator], RGS16-Gao HTS 333, GSH fluor 12, Avidin bead fluor 104*, Avidin counter 1, RGS8-Gao confirm 96, RGS7-Gao single 79, RGS16-Gao conf 92, RGS4-Gao confirm 83 and RGS19-Gao conf 104.
Screening COC(=O)C1=C(C)NC2=C(C(=O)CC(C)(C)C2)C1c1ccsc1 (stereo not given) returned RGS4-Gao reg 28*, RGS7-Gao reg 25*, RGS8-Gao reg 25*, RGS16-Gao HTS 18*, GSH fluor 11, Avidin bead fluor 6, Avidin counter 2, RGS8-Gao confirm 108, RGS7-Gao single 113, RGS16-Gao conf 110, RGS4-Gao confirm 109 and RGS19-Gao conf 101.
Screening O=C(NC(=S)NCCOCc1ccc(Cl)cc1)c1cccnc1 returned RGS4-Gao reg 89, RGS7-Gao reg 93, RGS8-Gao reg 67, RGS16-Gao HTS 16*, GSH fluor 12, Avidin bead fluor 1, RGS-Gao 89*, Avidin counter -2, RGS8-Gao confirm 99, RGS7-Gao single 87, RGS16-Gao conf 96, RGS4-Gao confirm 92 and RGS19-Gao conf 100.
For c1ccc(C2CCC(N3CCNCC3)CC2)cc1 (stereo not given) the results were RGS4-Gao reg 120, RGS7-Gao reg 122, RGS8-Gao reg 141*[activator], RGS16-Gao HTS 250*[activator], GSH fluor 10, Avidin bead fluor 6, RGS-Gao 120*, Avidin counter -1, RGS8-Gao confirm 103, RGS7-Gao single 94, RGS16-Gao conf 97, RGS4-Gao confirm 93 and RGS19-Gao conf 102.
Screening CCOC(=O)c1nn(-c2ccccc2)c(=O)cc1SC(C)C returned RGS4-Gao reg 103, RGS7-Gao reg 102, RGS8-Gao reg 108, RGS16-Gao HTS 134, GSH fluor 25 and Avidin bead fluor 21.
Screening CSC(=S)N(C)C1CCS(=O)(=O)C1 (stereo not given) returned RGS4-Gao reg 87, RGS7-Gao reg 86, RGS8-Gao reg 67, RGS16-Gao HTS 25*, GSH fluor 13, Avidin bead fluor 3, RGS-Gao 87*, Avidin counter 0, RGS8-Gao confirm 107, RGS7-Gao single 105, RGS16-Gao conf 94, RGS4-Gao confirm 102 and RGS19-Gao conf 54.
O=C(CNS(=O)(=O)/C=C/c1ccccc1)OC1CCOC1=O (stereo not given) was read as RGS4-Gao reg 96, RGS7-Gao reg 97, RGS8-Gao reg 101, RGS16-Gao HTS 100, GSH fluor 22 and Avidin bead fluor 11.
`Cc1nc2c3ccccc3nc(NNC(=O)CCC(=O)NC(C)C)n2n1` gave RGS4-Gao reg 89, RGS7-Gao reg 83, RGS8-Gao reg 71, RGS16-Gao HTS 4.1*, GSH fluor 13, Avidin bead fluor 5, RGS-Gao 89*, Avidin counter 1, RGS8-Gao confirm 101, RGS7-Gao single 97, RGS16-Gao conf 99, RGS4-Gao confirm 98 and RGS19-Gao conf 97.
Screening Cn1cc(S(=O)(=O)CC(=O)Nc2ccc3c(c2)OCO3)c2ccccc21 returned RGS4-Gao reg 367*[activator], RGS7-Gao reg 275*[activator], RGS8-Gao reg 98, RGS16-Gao HTS 115, GSH fluor 91*, Avidin bead fluor 194*, Avidin counter -1, RGS8-Gao confirm 100, RGS7-Gao single 103, RGS16-Gao conf 104, RGS4-Gao confirm 102 and RGS19-Gao conf 87.
For CC(=O)c1ccccc1NCC(=O)Nc1ccc(C)cc1 the results were RGS4-Gao reg 98, RGS7-Gao reg 95, RGS8-Gao reg 98, RGS16-Gao HTS 99, GSH fluor 9 and Avidin bead fluor 11.
